Assay outcomes from PubChem BioAssay.
Hits are enriched below; roughly 2.4% of the tested compounds scored in any of these assays.
D2 ag-1: activates the human D2 dopamine receptor | P14416 | HEK293 T-REx D2 cells, calcium flux agonist mode | activation, % at 2 µM | 340,000 compounds, 0.53% hits;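 active = activation over 3 SD above normal in the single-dose calcium agonist read, cut at about 30% in these data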; note: 0% is about no effect
Target sequence (P14416 whole entry, looked up): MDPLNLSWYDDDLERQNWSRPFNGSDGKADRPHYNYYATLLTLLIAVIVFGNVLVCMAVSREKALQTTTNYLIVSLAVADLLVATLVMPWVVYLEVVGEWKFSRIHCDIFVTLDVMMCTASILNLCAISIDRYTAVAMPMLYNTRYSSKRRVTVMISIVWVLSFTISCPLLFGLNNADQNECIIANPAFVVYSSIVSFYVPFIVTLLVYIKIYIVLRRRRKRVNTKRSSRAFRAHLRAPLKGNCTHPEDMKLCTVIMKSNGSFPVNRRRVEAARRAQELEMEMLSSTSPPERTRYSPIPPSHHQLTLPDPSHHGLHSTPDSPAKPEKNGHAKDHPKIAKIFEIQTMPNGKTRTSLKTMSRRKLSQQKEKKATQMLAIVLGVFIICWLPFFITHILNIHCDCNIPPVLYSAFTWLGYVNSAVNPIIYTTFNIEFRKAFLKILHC
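Tetracycline-induced HEK293 Trex cells with D2 receptor force-coupled to calcium signaling, plated overnight at 30 C and loaded with no-wash calcium dye. Calcium flux read kinetically for 180 s after compound addition; responses flag agonists.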
D2 ag-2: agonists of human D2 dopamine receptor (beta-arrestin). P14416. DiscoveRx PathHunter D2 beta-arrestin, luminescence, 90 min; 100% = 57 uM dopamine signal. activation, % (test concentration not listed). 360,000 compounds, 0.084% hits. AID 624465; in the data active = activation above about 40%; inconclusive = between about 15% and that limit
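Agonist mode: compounds alone added to overnight-plated D2 PathHunter cells for 90 min at 37 C, with 57 uM final dopamine (EC100) defining full response. Beta-arrestin recruitment detected by chemiluminescent reagent, read after 1 h at ambient temperature.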
D2 PAM-1: positive allosteric modulators of human D2 dopamine receptor. P14416. HEK293 T-REx D2, calcium flux, EC20 dopamine potentiation. potentiation, % at 10 µM. 340,000 compounds, 0.34% hits. AID 485347;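 active = potentiation over 3 SD above the plate norm, cut at about 30% in these data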; note: 0% is about no effect
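Primary screen. Calcium kinetics in induced HEK293 T-REx D2 cells: compound pre-addition 180 s, EC20 dopamine, 180 s more.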
D2 PAM-2: human D2 receptor positive allosteric modulation; DiscoveRx D2 beta-arrestin cells, luminescence, 90 min; 100% = 57 uM dopamine signal; 360,000 compounds, 0.23% hits; potentiation, % (concentration not given with the values); in the data active = potentiation above about 50%; inconclusive = mostly about 30% to 49%
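PathHunter beta-arrestin assay in DiscoveRx D2 cells. Compounds were added with an EC20 of dopamine (50 nM final) for 90 min at 37 deg C. Luminescence was read 1 h after detection reagent, with 57 uM dopamine as the EC100 control.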
D2 antagonist: D2 dopamine receptor (human) antagonism; P14416; HEK293 TREx D2 cells, calcium flux, dopamine EC80; inhibition, % at 10 µM; 340,000 compounds, 2% hits; AID 485344; in the data active = inhibition above about 30%; inactive = below that, where a call was filed; note: 0% is about no effect
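Antagonism is scored as inhibition of an EC80 dopamine-evoked calcium signal in a force-coupled, tetracycline-inducible HEK293 T-REx D2 line, with compound present 180 s before agonist.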
Starred values were filed as active, the others as inactive; ? = inconclusive; nt = no result shown; ! = a repeat was not active.

SMILES | D2 ag-1 | D2 ag-2 | D2 PAM-1 | D2 PAM-2 | D2 antagonist
O=C1CC(c2ccc3c(c2)OCO3)c2cc3c(cc2N1)OCO3 (configuration not stated) | 0.8 | 0.9 | 2.4 | -6.6 | -22.0
c1ccc(N2CCN(Cc3ccc4c(c3)OCO4)CC2)nc1 | nt | 65.3* | nt | 90.8* | nt
Cc1c(C(=O)N(Cc2ccc(N(C)C)cc2)Cc2ccco2)oc2cc(Br)ccc12 | 0.3 | nt | 5.5 | nt | nt
CCCc1nc2nc(C)c(NS(=O)(=O)c3ccc(CC(C)C)cc3)c(=O)n2[nH]1 | -1.6 | 6.1 | 32.4*! | 1.8 | 3.1
COCCCNc1nc(NCc2ccccc2OC)c2cnn(C)c2n1 | 0.7 | nt | 7.4 | nt | nt
Cc1ccc(C(=O)NCc2ccccc2CN2CCCC2)cc1S(=O)(=O)N1CCOCC1 | -0.4 | -1.2 | -27.9 | -31.5 | 51.5*
COc1cc(/C=C2\CC/C(=C\c3ccc(OCCO)c(OC)c3)C2=O)ccc1OCCO | 76.2* | 10.3 | 21.5 | 8.9 | 0.4
Cc1cc(C)c(NC(=O)c2cc(S(=O)(=O)N3CCCC3)cn2C)c(C)c1 | 0.3 | nt | 15.4 | nt | nt
CCCn1c(N)c(C(=O)CSc2nnc(-c3cccs3)n2C2CC2)c(=O)[nH]c1=O | nt | 48.4* | nt | 20.3 | nt
Cc1ccc(/C=C/c2ccc(=O)n(Cc3ccc(Cl)cc3Cl)n2)cc1 | 0.1 | -1.9 | 36.0* | -1.1 | 4.2
COc1ccc(C(=O)NCC(=O)N2CC=C(c3ccccc3)CC2)cc1OC | 0.4 | 3.6 | -9.1 | -5.4 | -6.6
COc1ccc(CNC(=O)c2cccn2-c2nnc(N3CCCC3)s2)c(OC)c1 | -0.7 | nt | -2.2 | nt | nt
COc1ccccc1OCCNC(=O)C1CCN(C(C)=O)CC1 | 2.1 | -0.2 | 30.6* | -5.8 | 5.2
CCC(=O)Nc1ccccc1Nc1cc(C#N)c(C#N)cc1[N+](=O)[O-] | -0.9 | 10.4 | -3.5 | 73.5* | 8.0
COc1ccc(NS(=O)(=O)c2cc(Br)cc3c2N(C(C)=O)CC3)cc1 | 0.5 | -17.9 | -33.9 | -12.6 | 62.8*
CC1=C(CCN2CCN(C3CCCC3)C(CCO)C2)C(C)(C)CCC1 (configuration not stated) | -0.6 | -1.4 | -29.4 | -14.1 | -20.1
O=C(Nc1ccn(-c2ccccc2)n1)c1ccc(Cl)cc1 | -2.5 | -1.5 | -21.2 | -30.4 | 63.3*
N#C/C(=C/c1ccc(N2CCCCC2)o1)C(=O)Nc1ccc(Cl)cc1 | 110.4* | -0.4 | -29.0 | -14.0 | 61.9*
COCCn1c(SCC(=O)Nc2sc(C)c(C)c2C#N)nnc1-c1ccc(OC)cc1 | -1.8 | 1.2 | -23.1 | -4.4 | 4.4
Cc1ccc(CCNC(=O)C2CCN(S(=O)(=O)c3c(C)nn(C)c3C)CC2)cc1 | -0.2 | -1.4 | -8.4 | -4.4 | -29.5
CCOc1ccc(-c2c(C(=O)N/N=C/c3ccc(Cl)cc3)nnn2-c2nonc2N)cc1 | -0.2 | 6.2 | 84.1* | -0.4 | -10.1
COc1cc(OC)cc(C(=O)NCCSC2CCCCC2)c1 | -1.3 | 0.1 | -6.7 | -17.9 | 14.5
COc1ccc(NC(=O)CSc2nc3ccccc3c(=O)n2CCC(=O)NC2CCCCC2)c(OC)c1 | 0.8 | nt | 6.5 | nt | nt
CCOc1ccc(NC(=O)CC2C(=O)N(c3ccc(F)cc3)C(=O)N2CCc2sccc2C)cc1 (configuration not stated) | 0.6 | nt | -4.0 | nt | nt
CCCn1c(CCC(=O)Nc2cc(Cl)c(OC)cc2OC)nc2cccnc21 | -0.5 | nt | 2.0 | nt | nt
CCN1CCC(NC(=O)Nc2cccc(C(F)(F)F)c2)CC1 | -0.2 | -1.7 | -4.4 | -22.2 | 36.7*
Cc1cc(C(F)(F)F)n(-c2nc(C(=O)O)cs2)n1 | 0.1 | 0.7 | -4.0 | -4.3 | -3.4
